# Assay outcomes as filed in PubChem BioAssay.
# Mito fusion act: mitochondrial division inhibition or fusion activation. S. cerevisiae fusion-defective mutant growth rescue, CellTiterGlo 48 h. Potency, µM (doses to about 46.1 µM), for the others: at the highest dose growth rescue (activation), usual class: activators. hit rate 0.23% among 320,000; further: potency means the concentration at half of the fitted maximal effect; % of control where 0% means no effect; nearly all actives have a fitted effect of over 45% in size
#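 Yeast fusion mutant, YPEG (non-fermentable carbon), compound, 48 h at 37C non-permissive; CellTiterGlo added, 10 min RT, luminescence read. Rescued growth = division inhibition.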
# IL-2 act: IL-2 activation | IL-2 activation reporter assay, cell-based qHTS; stimulated with anti-CD3/CD4/CD28 beads; in transgenic mouse T cells | activation, % (series mostly up to about 46 µM) | hit rate 0.065% among 360,000; in the data active means activation above about 50%; inconclusive means mostly about 30% to 49%; further: 0% is about no effect
#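 Quantitative HTS in unstimulated transgenic mouse T cells, with memory T cells as non-tolerant control and PMA/ionomycin as tolerance-bypass control. Compound pretreatment lasted 60 minutes before 18 h bead stimulation; EGFP/DsRed fluorescence read.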
# Chronic BCR inh: chronic active BCR signaling inhibition; ABC-DLBCL IkBa-CBG/CBR reporter, luminescence ratio, 4 h; Potency, µM (titrated, usually from 46.1 µM), inactives show top-dose activity change, negative = inhibition, most hits filed as inhibitors; hit rate 0.05% among 340,000; AID 493014; active means well fitted inhibition curve with a large enough effect in the signal ratio, with a control signal flat, not every such curve was filed as active; inconclusive means small, poorly fitted or top-dose-only effect, or effect the other way, or a change in a side signal; the % refers to the signal ratio;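 further: potency means the concentration at half of the fitted maximal effect; plate controls were basal doxycycline-induced cells for no effect and cells given 10 µM MG132 for full effect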
#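 Concentration-response series (up to 46 uM) were applied to TMD8 dual-reporter cells for 4 h at 37C with doxycycline. Green/red ratio, after filter-overlap correction, defined %Activity; red signal alone was normalised to basal cells and zero luminescence.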
# PTHR1 agonist: PTHR1 (human) receptor agonism | HEK293 GP2 PTHR1 cells, GloSensor cAMP luminescence, 1 h | hit rate 0.075% among 410,000 | Potency, µM (top dose mostly 115 µM), for the others: top-dose activation, hits mostly activators; further: potency means the concentration at half of the fitted maximal effect; nearly all actives have a fitted effect of over 55% in size
# Target sequence (Q03431 whole entry, looked up): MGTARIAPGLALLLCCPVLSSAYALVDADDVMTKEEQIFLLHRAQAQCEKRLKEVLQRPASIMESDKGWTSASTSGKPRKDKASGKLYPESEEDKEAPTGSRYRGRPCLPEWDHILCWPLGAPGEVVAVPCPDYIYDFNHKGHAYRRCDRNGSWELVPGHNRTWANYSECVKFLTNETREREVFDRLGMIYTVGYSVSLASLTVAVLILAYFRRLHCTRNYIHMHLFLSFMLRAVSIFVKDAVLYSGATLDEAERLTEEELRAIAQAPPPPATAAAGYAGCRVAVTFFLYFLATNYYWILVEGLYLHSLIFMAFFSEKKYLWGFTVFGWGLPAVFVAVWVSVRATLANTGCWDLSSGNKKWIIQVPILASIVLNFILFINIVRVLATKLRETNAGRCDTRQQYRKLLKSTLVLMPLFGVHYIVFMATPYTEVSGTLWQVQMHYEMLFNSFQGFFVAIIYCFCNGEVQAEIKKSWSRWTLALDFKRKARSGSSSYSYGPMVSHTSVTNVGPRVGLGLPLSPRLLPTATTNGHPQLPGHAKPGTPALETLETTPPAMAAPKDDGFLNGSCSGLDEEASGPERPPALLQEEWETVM
#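 HEK-293-derived GP2 cells expressing PTHR1 and a GloSensor cAMP reporter, 3,000/well, plated overnight, given luciferin plus IBMX (each 0.5 mM as added) for 1 h at 37 °C, then compound for 1 h at 37 °C. Luminescence was read after 15 min at room temperature.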
# BRCA1 expr up: increases BRCA1 expression; AID 624202; hit rate 1.1% among 380,000; Potency, µM (titrated, usually from 46.1 µM), for inactives: at the top dose activation, most hits filed as activators; MCF7-BRCA1-FFLuc reporter, luminescence, 48 h; response scale: scaled: vehicle 0%, 10 µM genistein 100%; further: potency means the concentration at half of the fitted maximal effect; nearly all actives have a fitted effect of over 80% in size
#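 48 h compound treatment of MCF7-BRCA1-FFLuc cells (phenol-red free MEM, 37 °C), then 15 min with luciferase substrate and luminescence imaging.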
# TCR act: T cell receptor activation. primary human leukocytes, anti-CD3, IL-2 HTRF, 48 h. Potency, µM (doses to about 9.22 µM), without a hit: top-dose activation of IL-2 secretion, usual class: activators. 330,000 tested, under 10 active; further: % of control where 0% means no effect
#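 TCR engagement came from a-CD3 beads alone, with compounds added to primary human leukocytes for 48 hr. Secreted IL-2 bridged europium cryptate- and d2-labelled anti-IL-2 antibodies, giving FRET emission at 665nm after 320nm excitation.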
# An asterisk follows results filed as active; i = inactive; ? = inconclusive; . = no result given; [ ] = another dose, or the depositor's remark. Shown are actives, neighbours in structure and some others; about 1.3% of the full set was active somewhere. Unless noted, the call rests on the fitted dose curve; in most records, active means well fitted curve in the direction sought with a large enough effect; inconclusive means small, poorly fitted or top-dose-only effect, or another doubt; inactive means no such curve, though single readings can be large; an effect the other way counts as inactive or inconclusive.
SMILES,Mito fusion act,IL-2 act,Chronic BCR inh,PTHR1 agonist,BRCA1 expr up,TCR act
Cc1cc(C(=O)COC(=O)c2ccc(O)cc2)c(C)n1CC(F)(F)F,11%,1,?,-40%,7.9µM*,7%
Nn1c(COc2ccc(Cl)cc2)nc2ccccc2c1=O,20%,1,?,-13%,5.6µM*,1%[46.1 µM]
O=C(NCCc1ccccc1)c1n[nH]c2ccccc12,10%,-4,?,-33%,3.2µM*,1%
O=C(c1ccc2ccccc2c1)C1CCCN(C(=O)c2noc3c2CCCC3)C1 (stereo not drawn),10µM*,-1,?,-18%,-3%,-7%
COc1cc(OC)c(/C=C/c2nc3ccccc3o2)c(OC)c1,.,.,.,.,0%,.
COc1ccccc1-n1cc(C(=O)NCC(=O)N2CCN(c3ccccc3)CC2)c2ccccc2c1=O,0%,1,8%,i,13µM*,1%
Nc1nc(SCc2ccccc2)[nH]c(=O)c1-c1ccccc1,0%,-2,?,0%[57.5 µM],10µM*,-2%
O=C(Nc1nc2ccccc2[nH]1)C1CCCC1,0%,0,?,-59%,?,-4%
COc1ccc(C)cc1NC(=O)CN1CCCN(S(=O)(=O)c2ccc(Br)cc2)CC1,14µM*,-3,-3%,-19%,-47%,2%
O=C(NC1CCCC1)c1cc2cc(Br)ccc2o1,1%,-1,?,-42%,3.2µM*,-9%
Nc1nc(SC2c3cccc4cccc(c34)C2NS(=O)(=O)c2ccccc2)n[nH]1 (stereo not drawn),-15%,-1,2%,-3%,-22%,1%[46.1 µM]
N#CNC(=Nc1ccc(F)cc1)SCc1ccccc1,1%,-1,?,i,-5%,1%[46.1 µM]
Cc1cc(C)c(C#N)c(Sc2nnnn2-c2ccccc2)n1,5%,0,11%,1%,-8%,-3%
C(=Nc1ccc2ccccc2n1)c1ccccn1,.,.,.,.,33%,.
C/C(=N\NC(=O)c1ccccc1)c1cccc(Br)c1,4%,0,?,-15%,10µM*,.
CCc1ccc(NC(=O)c2cnccn2)cc1,0%,-1,?,-20%,10%,-6%
O=S(=O)(c1ccc(C(F)(F)F)cc1)N1CCN(c2nc(-c3cccs3)nc3ccccc23)CC1,.,.,.,.,0%,.
CCCCCCCn1ccc(O)c(CC(=O)OC)c1=O,0%,-5,?,50µM*,0%,-4%
Nn1c(Cc2ccccc2)nc2ccccc2c1=O,.,-2,.,-6%,0%,7%
CCCN1C(=O)C2(c3ccccc31)c1c(oc3ccccc3c1=O)C(=O)N2CCCOC(C)C (stereo not drawn),.,.,.,-14%,-14%,.
CCN(Cc1cnn(C)c1)C(=O)c1cc(COc2cc(C)c(Cl)c(C)c2)on1,-2%,-1,?,-1%,0%,-3%
Cn1cc([N+](=O)[O-])c(C(=O)Nc2sc3c(c2C#N)CCC3)n1,11µM*,1,?,-35%,-10%,3%
CC(=O)c1cc(C#N)c(SCC(=O)OC(C)C)nc1C,-5%,-2,?,-2%[57.5 µM],44%,16%
CC(=O)N1CCN(c2ccc(NC(=O)c3cc4ccccc4o3)cc2)CC1,-2%,-1,3%,-15%,65%,-3%
CCOC(=O)N1CCN(C(=S)NC(=O)/C=C/c2ccc(C)cc2)CC1,-9%,2,6%,-25%,-2%,1%
SMILES,Mito fusion act,IL-2 act,Chronic BCR inh,PTHR1 agonist,BRCA1 expr up,TCR act
COc1ccccc1N=Cc1c(C)c(C#N)c2[nH]c3ccccc3n2c1=O,-4%,126*,?,i,12%,8%
Fc1cc(F)c2nc(N3CCCCC3)sc2c1,0%,-1,?,-17%[57.5 µM],13µM*,1%
COc1ccc(NC(=S)N2CCC(C(O)(c3ccccc3)c3ccccc3)CC2)cc1,8%,0,-1%,-12%,-17%,1%[46.1 µM]
Cc1nc(SCC(=O)Nc2ccc3c(c2)OCO3)c(C#N)c2c1CCCC2,-6%,1,?,-25%[57.5 µM],7.1µM*,2%
COc1ccc(-c2noc(CSc3nc(N)c(-c4ccccc4)c(=O)[nH]3)n2)cc1OC,0%,0,21µM*,i,-13%,5%
Cc1ccc2oc(-c3cccc(NC(=O)COc4ccc(Cl)cc4)c3C)nc2c1,.,.,.,.,26%,.
O=C(Nc1ccc2nccnc2c1)c1cnccn1,1%,-1,?,i,11µM*,-3%
COc1ccc(Cn2c(=O)[nH]c3cc(C(=O)NCCC(C)C)ccc3c2=O)cc1,.,.,.,-22%,7%,.
CCOC(=O)N1CCN(C(=O)CCN2C(=O)/C(=C\c3ccc(OC)c(OC)c3)SC2=S)CC1,.,93*,.,-7%,14%,.
COc1ccc(C(=O)CSc2nnc3ccccn23)cc1OC,-2%[9.22 µM],-1,1%,i,30%,-2%
O=[N+]([O-])c1ccc(/C=C/c2cc(Cl)nc3ccccc23)cc1,.,.,.,.,-32%,.
Nc1cc(OCc2ccccc2)ccc1OCc1ccccc1,.,0,.,-12%,11µM*,-5%
Cc1ccc(-c2cnn(-c3cccc([N+](=O)[O-])c3)c2N)cc1,-2%,0,?,-90%,5.6µM*,8%
O=C(c1cc(C2CC2)nn1-c1ccccc1)N1CCN(Cc2ccc(Cl)cc2)CC1,20µM*,0,-4%,-84%,-36%,-27%
COc1ccc(S(=O)(=O)n2[nH]c(=O)c(CCO)c2C)c([N+](=O)[O-])c1,0%,0,-1%,-10%,-17%,.
Cc1noc(C)c1CSc1ccccc1C(=O)Nc1nccs1,35µM*,3,2%,i,-21%,7%
CC(=O)Nc1cccc(C(=O)OCC(=O)NC(=O)C2CCCCC2)c1,.,.,.,.,3%,.
COCCn1c(C)cc(C(=O)COC(=O)c2ccc3ncsc3c2)c1C,3%,-1,-12%,-13%[57.5 µM],11µM*,-1%
Nc1nc(-c2ccc(Br)cc2)cs1,16%,0,19%,i,16µM*,-13%
NC(=O)C1CCN(c2nc(-c3cccs3)cs2)CC1,-6%,1,?,-7%,1.3µM*,1%
CC(C)N1CCC(=NNC(=O)c2cccs2)CC1,0%,0,?,-9%,8.9µM*,2%
O=C(NC1CCCc2ccccc21)c1cnn2c1NC(=C1CC1)C=C2C(F)F (stereo not drawn),.,.,.,.,-29%,.
Cc1cc2occ(CC(=O)NCc3cccs3)c2cc1C(C)C,16µM*,1,0%,-40%,-7%,-5%[46.1 µM]
CC(C)(C)c1ccc(CNC(=O)C2CCCN2C(=O)Nc2ccccc2)cc1 (stereo not drawn),10%,0,-1%,i,-18%,-6%
Cc1ccc(Nc2nc(CSc3nnnn3-c3ccccc3)cs2)cc1,3%,-2,.,-10%,-32%,1%
O=C(Nc1ccc(Cl)c(Cl)c1)Nc1nnc(CC2=CCCCC2)s1,-2%,-1,?,-20%,-47%,3%[46.1 µM]
CCN(C(C)=O)c1nnc(CSc2nc3ccccc3s2)s1,7%,-3,-2%,i,24%,-1%
